The text below walks through data of PubChem BioAssay (NCI).

Test in all cases: NCI-60 one-dose screen, 48 h (100 = growth as untreated, 0 = no growth, -100 = all killed)
Holding throughout (conditions): 10 µM unless noted

Assay [1] concerns SK-MEL-2 melanoma.
In assay [2] the test system is EKVX NSCLC.
Assay [3] has as its system SN12C renal.
Assay [4] relates to UO-31 renal.
Assay [5] concerns TK-10 renal.
The subject of assay [6] is ACHN renal.
In assay [7] the test system is CAKI-1 renal.
Assay [8] relates to A498 renal.
Assay [9] concerns CCRF-CEM leukemia.
Assay [10] deals with MOLT-4 leukemia.
Assay [11] deals with SR leukemia.
Assay [12] relates to RPMI-8226 leukemia.
The test system of assay [13] is OVCAR-8 ovarian.
In assay [14] the test system is OVCAR-5 ovarian.
The subject of assay [15] is SK-OV-3 ovarian.
Assay [16] deals with IGROV1 ovarian.
Assay [17] concerns OVCAR-3 ovarian.
The test system of assay [18] is HS 578T breast.
Assay [19] relates to NCI/ADR-RES ovarian.
Assay [20] has as its system OVCAR-4 ovarian.

The panel holds about 83,000 compounds, 20% with a hit somewhere; the sample as a whole holds those more often.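 Testing used 96-well plates and a 48-hour single-concentration exposure. Example: -40 means 40% of the starting cells died.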 Values without a mark were called inactive. Calls of active or inactive are those of the source. How the source made its calls: active means growth percent below 10; inactive means the rest.

As for `COC(=O)C(Cc1ccccc1)NC(=O)c1ccc(NC(=O)c2[nH]c(C)c(Cl)c2Cl)c(OC(C)C)c1` (stereo not given), the growth is 105% in [1]; 101% in [2]; 16% in assay [3]; 94.8% in [4]; 53.5% in [5]; 40.3% in assay [6]. The growth in assay [7] was 90%; in assay [8] it was 86.8%; in [9], 73.2%; in [10], 84.9%; in assay [11], 17.4%; in assay [12], 57.9%. Also, the growth is -29.8% (active) in [13]; 93.2% in assay [14]; 99.1% in assay [15]; 83.1% in assay [16]; 12.9% in [17]; 62.1% in [18]. Also, the growth in assay [19] was 31.4%.

Turning to `CC1=C(C(=O)Nc2ccccc2)C(c2ccc3c(c2)OCO3)NC(=S)N1` (stereo not given), the growth in [1] was 106%; in assay [2], 107%; in [3], 104%; in assay [4] it was 88.2%; in assay [5], 97.8%; in assay [6], 107%. Besides, the growth is 97.1% in [7]; 114% in assay [8]; 115% in assay [9]; 112% in [10]; 99.2% in assay [11]; 109% in [12]. The growth in [13] is 104%; in assay [14], 115%; in [15], 110%; in assay [16], 103%; in [17] it was 110%; in [18] it was 105%. In assay [19], the growth was 106%.

Take `O=C1/C(=C/c2ccccc2F)CN(C(=O)C(Cl)Cl)C/C1=C\c1ccccc1F`: the growth is -2.69% (active) in assay [1]; -8.07% (active) in assay [2]; -79.9% (active) in assay [3]; -92% (active) in assay [4]; -39.7% (active) in assay [5]; -100% (active) in assay [6]. The growth in assay [7] is -43.2% (active); in assay [8], -62.5% (active); in assay [9] it was 1.7% (active); in assay [10] it was -10.7% (active); in [11] it was -11.4% (active); in assay [12], -27.7% (active). The growth in assay [13] was 2.66% (active); in assay [14], -41.6% (active); in [15], 32.4%; in assay [16], -36.9% (active); in assay [17], -94% (active); in assay [18] it was 4.55% (active). Also, the growth in assay [19] was 5.18% (active).

As for `CCOC(=O)c1c(C)nc2ccccc2c1/C=C/c1ccccc1`, the growth in [1] was 71.7%; in [2], 63.6%; in assay [3] it was 88.3%; in assay [4], 60.7%; in assay [5], 92.5%; in [6] it was 72.7%. Also, the growth was 59.5% in [7]; 76% in assay [8]; 45.8% in assay [9]; 23.6% in [10]; 60.3% in assay [11]; 42.2% in assay [12]. The growth was 97% in assay [14]; 65% in assay [20]; 91.5% in assay [15]; 75% in assay [16]; 79.6% in assay [17]; 94.8% in assay [18]. Also, the growth in assay [19] is 24.8%.

Regarding `COc1ccc2cc(-c3ccnc4c(N=Nc5ccc(Cl)cc5)c(N)nn34)ccc2c1`, the growth in [1] is 118%; in assay [2] it was 114%; in assay [3] it was 100%; in [4], 77.7%; in [5] it was 102%; in [6], 100%. The growth in [7] is 92.2%; in assay [8] it was 97.2%; in [9], 91.6%; in assay [10], 100%; in assay [11], 95.2%; in [12], 94.9%. The growth was 99.7% in assay [14]; 116% in [20]; 93.7% in [15]; 102% in assay [16]; 105% in assay [17]; 92.9% in assay [18]. Further, in assay [19], the growth is 94.5%.

Turning to `NC(=O)c1c(NC(=O)c2cccs2)sc2c1CCC(=O)C2`, the growth in assay [1] was 81.6%; in assay [2], 69.6%; in [3], 44.9%; in assay [4], 28.8%; in assay [5] it was 59.8%; in assay [6] it was 22%. Further, the growth is -1.29% (active) in assay [7]; 95% in assay [8]; 8.75% (active) in [9]; 13.6% in assay [10]; 5.54% (active) in [11]; -13.6% (active) in assay [12]. Moreover, the growth is 22.2% in [14]; -6.38% (active) in [20]; 87.1% in assay [15]; 29.7% in [16]; 13% in assay [17]; 35.1% in assay [18]. Moreover, the growth in assay [19] is 59.4%.

Turning to `COC1=C(C)C(=O)N2[C@@H]1[C@H](c1ccccc1)OC21C=CC(=O)C=C1`, the growth was 11.1% in assay [1]; 70.3% in assay [2]; 0.448% (active) in [3]; -42.9% (active) in assay [4]; 20.8% in [5]; -29.3% (active) in assay [6]. For the same compound, the growth in assay [7] was -59.6% (active); in assay [8] it was 92.7%; in assay [9], -19.7% (active); in [10], -4.79% (active); in [11], 2.4% (active); in assay [12], -20.7% (active). The growth in [14] was -56.1% (active); in [20] it was 33.4%; in assay [15] it was 112%; in assay [16], -20.7% (active); in assay [17] it was -4.05% (active); in [18], 32.6%. Further, the growth in assay [19] was 20.1%.

Turning to `O=C(C1=Cc2cc3ccccc3n2Cc2cnnn21)c1ccc(O)cc1`, the growth in assay [1] was 59%; in assay [2], 89.9%; in assay [3], 57.7%; in assay [4] it was 63.1%; in [5] it was 90.9%; in [6] it was 75.4%. For the same compound, the growth in [7] was 37.5%; in assay [8] it was 111%; in assay [9], 72.5%; in assay [10] it was 44.6%; in assay [11], 35.1%; in assay [12], 63.8%. For the same compound, the growth is 91.2% in assay [14]; 81.3% in [20]; 74.5% in assay [15]; 41.1% in assay [16]; 20.6% in [17]; 49.4% in [18]. The growth in [19] was 37.2%.

`Cc1ccc2c(-n3nc(C#N)c(C#N)c3N)cc(=O)[nH]c2c1`: the growth in [1] was 101%; in assay [2], 67.9%; in assay [3] it was 76.4%; in [4], 45.2%; in [5] it was 108%; in assay [6] it was 83.1%. Besides, the growth in [7] is 82.6%; in assay [8], 105%; in assay [9], 88.6%; in assay [10], 99.3%; in assay [11], 90.5%; in assay [12], 101%. The growth in [14] is 99.2%; in [20], 89%; in assay [15], 74.5%; in assay [16], 64.1%; in [17], 91.2%; in [18] it was 107%. Further, the growth in [19] is 110%.

In the case of `COc1ccc(/C=C/C(=O)c2cc3c(N)c(C(=O)Nc4cccc(Cl)c4C)sc3nc2C)cc1`, the growth in [1] is 51.6%; in assay [2], 44.5%; in [3] it was 4.97% (active); in assay [4], 22.9%; in [5], 28.7%; in assay [6] it was 17.7%. For the same compound, the growth in [7] was 13.2%; in assay [8] it was 4.47% (active); in assay [9], 10.9%; in [10], 19%; in assay [11], 16.2%; in assay [12], -11.8% (active). Also, the growth in assay [14] was 27.6%; in assay [20], 37%; in assay [15], 23.8%; in [16], 21.9%; in assay [17], 8.05% (active); in [18], 6.35% (active). Further, in assay [19], the growth was -25.5% (active).

Take `O=C(N/N=C\c1cccc([N+](=O)[O-])c1)N/N=C/c1cccc([N+](=O)[O-])c1`: the growth in assay [1] was 108%; in assay [2], 98%; in assay [3], 96.8%; in assay [4] it was 86.8%; in [5], 117%; in assay [6], 98.6%. The growth is 95.8% in assay [7]; 82.3% in assay [8]; 98.7% in assay [9]; 106% in [10]; 109% in assay [11]; 97.1% in [12]. Further, the growth in assay [14] is 114%; in [20] it was 105%; in [15], 101%; in [16], 107%; in [17], 112%; in assay [18] it was 97.9%. Besides, the growth in assay [19] is 106%.

As to `CCNC(=O)Oc1ccc(/C(=C(/C)Cc2ccc(OC)cc2)c2ccc(OCCN3CCCCC3)cc2)cc1`, the growth was 92.3% in assay [1]; 79.8% in [2]; 71.4% in assay [3]; 50.5% in assay [4]; 82.6% in assay [5]; 94.8% in assay [6]. In addition, the growth in assay [7] was 90%; in assay [8], 90.8%; in assay [9], 36.5%; in assay [10] it was 31.4%; in assay [11], -32% (active); in assay [12], 22.5%. Besides, the growth was 89.6% in assay [14]; 75.1% in assay [20]; 90.7% in assay [15]; 77.7% in assay [16]; 74.6% in [17]; 64.5% in [18]. Besides, in assay [19], the growth was 85.1%.

For the compound `CCN(CC)CCN1C(=O)c2c(c(C)c3c(oc4ccc(O)cc43)c2C)C1=O`, the growth in assay [1] was 89%; in [2], 83.2%; in assay [3] it was -41.9% (active); in [4] it was -92.4% (active); in [5] it was -13.9% (active); in [6] it was -80.4% (active). Also, the growth was -6.73% (active) in assay [7]; 91.7% in assay [8]; -14.7% (active) in assay [9]; 10.2% in assay [10]; 28.5% in [11]; -37.3% (active) in [12]. Also, the growth is 97.6% in assay [14]; 14.9% in assay [20]; 101% in [15]; 1.64% (active) in assay [16]; -68.2% (active) in assay [17]; 72.9% in assay [18]. Also, in [19], the growth was 21.7%.

With `CCCCNc1nnc2n(Cc3ccccc3)c(=O)c3c4c(sc3n12)CCCC4`, the growth was 41.6% in [1]; 60.8% in [2]; 46% in [3]; 34.2% in [4]; 59.3% in assay [5]; 40.8% in [6]. Moreover, the growth in assay [7] is 42.6%; in assay [8], 45.4%; in assay [9], 59.2%; in assay [10], 10.4%; in assay [11], 9.01% (active); in assay [12] it was 34.4%. Besides, the growth in assay [14] is 106%; in assay [20], 71.7%; in [15] it was 62.5%; in [16], 46.7%; in [17], 49.2%; in assay [18] it was 71.5%. Besides, the growth in assay [19] is 55.7%.

As for `Nc1[nH]c(=S)nc2oc(-c3ccccc3)c(-c3ccccc3)c12`, the growth was 101% in [1]; 98% in assay [2]; 97.5% in [3]; 86.9% in assay [4]; 114% in assay [5]; 101% in assay [6]. Moreover, the growth was 109% in assay [7]; 90.8% in assay [8]; 119% in assay [9]; 107% in assay [10]; 93.8% in assay [11]; 99.8% in assay [12]. Besides, the growth in [13] is 101%; in [14], 98.2%; in assay [15], 103%; in assay [16], 100%; in [17], 102%; in assay [18] it was 91.1%. The growth in assay [19] is 98.9%.
